Data reported in the supplement of paper PMC13380429.
Structures can show the parent of a compound that is named as a salt.

tested on: Vero E6 infected with SARS-CoV-2; experiment: morphology score (similarity to uninfected cells); higher = more like uninfected cells; conditions: 24 h

**Q.** For `CC(=O)O[C@]1(C(C)=O)CC[C@H]2[C@@H]3CCC4=CC(=O)CCC4=C3[C@@H](c3ccc(N(C)C)cc3)C[C@@]21C` [Ulipristal acetate] (10 µM), which morphology score is on record?
**A.** The morphology score was 0.286.

**Q.** For `Oc1ccc(OC2CCCCO2)cc1` (stereo not given) [deoxyarbutin] (10 µM), which morphology score is on record?
**A.** The morphology score was 0.198.

**Q.** Which morphology score does the source give for `O=C(c1ccc(Cl)o1)N1CC2CNCC2C1` (stereo not given) (10 µM) here?
**A.** Its morphology score is 0.187.

**Q.** Which morphology score does the source give for `CC(=O)OCC1=C(C(=O)O)N2C(=O)[C@@H](NC(=O)CCCC(N)C(=O)O)C2SC1` (stereo not given in full) [cephalosporin-c-zn] (10 µM) here?
**A.** Its morphology score is 0.00489.

**Q.** `COc1cc(NS(=O)(=O)c2ccc(N)cc2)nc(OC)n1` [sulphadimethoxine] (10 µM) was tested. Which morphology score did it give?
**A.** The morphology score was -0.00223.

**Q.** How did the morphology score turn out when `C[n+]1c2cc(N)ccc2cc2ccc(N)cc21.Nc1ccc2cc3ccc(N)cc3nc2c1` [acriflavine] (0.833333 µM) was run?
**A.** The morphology score was 0.32.

**Q.** How did the morphology score turn out when `COc1ccc([C@]2(C#N)CC[C@@H](C(=O)O)CC2)cc1OC1CCCC1` [cilomilast] (10 µM) was run?
**A.** The morphology score was 0.246.

**Q.** `Nc1nc(N)nc(-c2cc(Cl)ccc2Cl)n1` [irsogladine] (10 µM) was tested. Which morphology score did it give?
**A.** The morphology score was 0.168.

**Q.** How did the morphology score turn out when `COC(=O)[C@H](Cc1ccccc1)NC(=O)[C@@H](N)CC(=O)O` [aspartame] (10 µM) was run?
**A.** The morphology score was 0.172.

**Q.** How did the morphology score turn out when `OC[C@H]1O[C@@H](OCCc2ccc(O)cc2)[C@H](O)[C@@H](O)[C@@H]1O` [salidroside] (10 µM) was run?
**A.** The morphology score was 0.0363.

**Q.** With `CC1(CN)Cc2ccccc2C1` (10 µM) as the molecule, how does the morphology score read?
**A.** The morphology score was 0.0351.

**Q.** `CCCOc1ccc2[nH]c(NC(=O)OC)nc2c1` [oxibendazole] (10 µM) was tested. Which morphology score did it give?
**A.** The morphology score was -0.158.

**Q.** How did the morphology score turn out when `CC(C)=CCc1c(O)cc(O)c2c(=O)c(O)c(-c3ccc(C(F)(F)F)cc3)oc12` (0.833333 µM) was run?
**A.** Its morphology score is 0.14.

**Q.** With `CCN(CC)CCOCCOC(=O)C1(c2ccccc2)CCCC1` [carbetapentane] (10 µM) as the molecule, how does the morphology score read?
**A.** The morphology score was 0.363.

**Q.** `Cc1cc(O)c(C(=O)N[C@@H](C(=O)N[C@@H]2C(=O)N3C(C(=O)O)=C(CSc4nnnn4C)CS[C@H]23)c2ccc(O)cc2)cn1` [cefpiramide] (10 µM) was tested. Which morphology score did it give?
**A.** The morphology score was 0.00194.

**Q.** How did the morphology score turn out when `COc1ccc(C[C@H]2NC[C@H](O)[C@H]2OC(C)=O)cc1` [anisomycin] (0.833333 µM) was run?
**A.** The morphology score was 0.045.

**Q.** Which morphology score does the source give for `CN[C@@H]1[C@H](O[C@H]2[C@H](O[C@H]3[C@H](O)[C@@H](O)[C@H](N=C(N)N)[C@@H](O)[C@@H]3N=C(N)N)O[C@@H](C)[C@]2(O)C=O)O[C@@H](CO)[C@H](O)[C@H]1O` [STREPTOMYCIN SULFATE [5mM; 10% aq DMSO + 5mM ethanolamine]] (10 µM) here?
**A.** Its morphology score is 0.104.

**Q.** For `C[C@@H]1C[C@H]2[C@@H]3C[C@H](F)C4=CC(=O)C=C[C@]4(C)[C@@]3(F)[C@@H](O)C[C@]2(C)[C@@]1(O)C(=O)COC(=O)C(C)(C)C` [flumethasone-pivalate] (10 µM), which morphology score is on record?
**A.** The morphology score was 0.324.

**Q.** With `COc1ccccc1OCC(O)CN1CCN(CC(=O)Nc2c(C)cccc2C)CC1` (stereo not given) [ranolazine] (10 µM) as the molecule, how does the morphology score read?
**A.** Its morphology score is 0.0908.

**Q.** How did the morphology score turn out when `O=C(Nc1cnn2ccc(N3CCC[C@@H]3c3cc(F)ccc3F)nc12)N1CC[C@H](O)C1` [larotrectinib] (10 µM) was run?
**A.** Its morphology score is -0.124.

**Q.** With `O=C(c1cc2ccccc2o1)N1CCN(Cc2ccccc2)CC1` [befuraline] (10 µM) as the molecule, how does the morphology score read?
**A.** The morphology score was -0.00895.

**Q.** How did the morphology score turn out when `CN1CCC[C@@H]1Cc1c[nH]c2ccc(CCS(=O)(=O)c3ccccc3)cc12` [eletriptan] (10 µM) was run?
**A.** Its morphology score is 0.207.

**Q.** For `O=C(O)[C@H]1CN(C/C=C/P(=O)(O)O)CCN1` [midafotel] (10 µM), which morphology score is on record?
**A.** Its morphology score is 0.0949.

**Q.** With `O=C(O)P(=O)(O)O` [foscarnet] (10 µM) as the molecule, how does the morphology score read?
**A.** The morphology score was 0.202.

**Q.** How did the morphology score turn out when `COc1c(Nc2ccc(S(C)(=O)=O)nc2C)ncnc1OC1CCN(C(=O)OC(C)C)CC1` (10 µM) was run?
**A.** The morphology score was -0.00778.

**Q.** For `CC(=O)NC[C@H]1CN(c2ccc(N3CCOCC3)c(F)c2)C(=O)O1` [linezolid] (10 µM), which morphology score is on record?
**A.** Its morphology score is 0.0235.

**Q.** Which morphology score does the source give for `Nc1ccc(S(=O)(=O)Nc2cnc3ccccc3n2)cc1` [sulfaquinoxaline] (10 µM) here?
**A.** Its morphology score is 0.114.

**Q.** `COc1cc2c(Oc3ccc(NC(=O)C4(C(=O)Nc5ccc(F)cc5)CC4)cc3F)ccnc2cc1OCCCN1CCOCC1` [foretinib] (10 µM) was tested. Which morphology score did it give?
**A.** The morphology score was 0.152.

**Q.** `CSCC[C@H](NC(=O)[C@H](CC(C)C)NC(=O)CNC(=O)[C@H](Cc1ccccc1)NC(=O)[C@H](Cc1ccccc1)NC(=O)[C@H](CCC(N)=O)NC(=O)[C@H](CCC(N)=O)NC(=O)[C@@H]1CCCN1C(=O)[C@H](CCCCN)NC(=O)[C@@H]1CCCN1C(=O)[C@@H](N)CCCN=C(N)N)C(N)=O` [substance-P] (10 µM) was tested. Which morphology score did it give?
**A.** Its morphology score is -0.0435.

**Q.** How did the morphology score turn out when `C=C1/C(=C\C=C2/CCC[C@]3(C)[C@@H]([C@H](C)CC[C@@H](O)C(C)C)CC[C@@H]23)C[C@@H](O)C[C@@H]1O` [tacalcitol] (10 µM) was run?
**A.** The morphology score was -0.24.

**Q.** Which morphology score does the source give for `O=C(Nc1ccc(Oc2ccc(Cl)cn2)c(Cl)c1)c1ccccn1` (10 µM) here?
**A.** The morphology score was 0.0983.

**Q.** `NCCCCN=C(N)N` [agmatine] (10 µM) was tested. Which morphology score did it give?
**A.** Its morphology score is 0.0302.

**Q.** How did the morphology score turn out when `CCN1CCN(C(=O)N[C@@H](C(=O)N[C@@H]2C(=O)N3C(C(=O)O)=C(CSc4nnnn4C)CS[C@H]23)c2ccc(O)cc2)C(=O)C1=O` [cefoperazone] (10 µM) was run?
**A.** Its morphology score is 0.206.

**Q.** How did the morphology score turn out when `Cc1cc(C2CCCCC2)n(O)c(=O)c1` [ciclopirox] (0.833333 µM) was run?
**A.** The morphology score was 0.0975.

**Q.** Which morphology score does the source give for `Nc1nccs1` [aminothiazole] (10 µM) here?
**A.** Its morphology score is 0.0165.

**Q.** Which morphology score does the source give for `CC(C)c1nc(CN(C)C(=O)N[C@H](C(=O)N[C@@H](Cc2ccccc2)C[C@H](O)[C@H](Cc2ccccc2)NC(=O)OCc2cncs2)C(C)C)cs1` [ritonavir] (10 µM) here?
**A.** The morphology score was 0.0318.

**Q.** Which morphology score does the source give for `O=[N+]([O-])c1cn2c(n1)OC[C@@H](OCc1ccc(-c3ccc(OC(F)(F)F)cc3)nc1)C2` (10 µM) here?
**A.** Its morphology score is -0.214.

**Q.** Which morphology score does the source give for `Oc1cc2c(cc1O)C(c1ccccc1)CNCC2` (stereo not given) (10 µM) here?
**A.** Its morphology score is -0.34.

**Q.** Which morphology score does the source give for `CNC(=O)c1cc(COc2nnc(Nc3ccc(Cl)cc3)c3ccoc23)ccn1` [telatinib] (10 µM) here?
**A.** The morphology score was 0.0611.

**Q.** `C=C1CC[C@H](O)C/C1=C/C=C1\CCC[C@]2(C)[C@@H]([C@H](C)CCCC(C)(C)O)CC[C@@H]12` [calcifediol] (10 µM) was tested. Which morphology score did it give?
**A.** Its morphology score is -0.0147.
